Experimental data reported in PubChem BioAssay AID1159580 (chemical genetic matrix, 2015).
Where “and” joins values, the source holds several entries; their conditions need not be identical. Equal values may be shown once. The campaign covered roughly 5,500 compounds. About 2,000 (36%) were called active. Not shown: some 18% with an inconclusive outcome. Some of the results follow. A number with no mark means an inactive call. Rule as the data show it: active = normalized growth mostly below about 0.91 (no sharp cut-off); inconclusive = no clear call, values can overlap the other calls; inactive = mostly above about 0.92.

Assay: chemical genetic growth profiling, strain panel (AID 1159580);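 also: tested at 20 µM; growth read once vehicle control cultures reached saturation at 30 °C; 1 = growth at the plate median or of vehicle wells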
Conditions: S. cerevisiae deletion strains, growth OD

## C=CCc1cc(OC)c2c(c1OC)OCO2
Locus YAL013W, strain DEP1, stronger effect = lower value
  normalized growth: 0.971
Locus YAL021C, strain ccr4, stronger effect = lower value
  normalized growth: 1
Locus YAL026C, strain drs2, stronger effect = lower value
  normalized growth: 0.955
Locus YAL030W, strain snc1, stronger effect = lower value
  normalized growth: 0.95
Locus YBL061C, strain skt5, stronger effect = lower value
  normalized growth: 0.926
Locus YBR009C, strain hhf1, stronger effect = lower value
  normalized growth: 0.938
Locus YBR021W, strain FUR4, stronger effect = lower value
  normalized growth: 0.934
Locus YBR023C, strain chs3, stronger effect = lower value
  normalized growth: 0.902 (active)
Locus YBR171W, strain sec66, stronger effect = lower value
  normalized growth: 0.874 (active)
Locus YBR229C, strain ROT2, stronger effect = lower value
  normalized growth: 0.996
Locus YBR231C, strain swc5, stronger effect = lower value
  normalized growth: 0.982
Locus YBR279W, strain paf1, stronger effect = lower value
  normalized growth: 0.966
Locus YCL011C, strain gbp2, stronger effect = lower value
  normalized growth: 0.937
Locus YCL016C, strain dcc1, stronger effect = lower value
  normalized growth: 0.937
Locus YCL029C, strain bik1, stronger effect = lower value
  normalized growth: 0.945
Locus YCL061C, strain MRC1, stronger effect = lower value
  normalized growth: 0.944
Locus YCL069W, strain vba3, stronger effect = lower value
  normalized growth: 0.969
Locus YCR088W, strain abp1, stronger effect = lower value
  normalized growth: 0.954
Locus YDL005C, strain med2, stronger effect = lower value
  normalized growth: 0.992
Locus YDL035C, strain GPR1, stronger effect = lower value
  normalized growth: 0.968
Locus YDL040C, strain nat1, stronger effect = lower value
  normalized growth: 0.924 (active)
Locus YDL074C, strain BRE1, stronger effect = lower value
  normalized growth: 0.91
Locus YDL101C, strain DUN1, stronger effect = lower value
  normalized growth: 0.995
Locus YDL134C, strain PPH21, stronger effect = lower value
  normalized growth: 0.982
Locus YDL185W, strain tfp1, stronger effect = lower value
  normalized growth: 0.968
Locus YDL192W, strain arf1, stronger effect = lower value
  normalized growth: 0.956
Locus YDR001C, strain nth1, stronger effect = lower value
  normalized growth: 0.93
Locus YDR069C, strain doa4, stronger effect = lower value
  normalized growth: 1.06
Locus YDR101C, strain arx1, stronger effect = lower value
  normalized growth: 0.908 (active)
Locus YDR137W, strain rgp1, stronger effect = lower value
  normalized growth: 0.955
Locus YDR150W, strain NUM1, stronger effect = lower value
  normalized growth: 0.979
Locus YDR159W, strain sac3, stronger effect = lower value
  normalized growth: 0.797 (active)
Locus YDR162C, strain NBP2, stronger effect = lower value
  normalized growth: 0.951
Locus YDR195W, strain ref2
  normalized growth: 1.22 [resistant] (active)
Locus YDR297W, strain sur2, stronger effect = lower value
  normalized growth: 0.94
Locus YDR318W, strain mcm21, stronger effect = lower value
  normalized growth: 0.947
Locus YDR334W, strain swr1, stronger effect = lower value
  normalized growth: 1.02
Locus YDR335W, strain msn5, stronger effect = lower value
  normalized growth: 0.982
Locus YDR388W, stronger effect = lower value
  normalized growth: 0.947
Locus YDR392W, strain spt3, stronger effect = lower value
  normalized growth: 0.378 (active)
Locus YDR502C, strain sam2, stronger effect = lower value
  normalized growth: 0.929
Locus YEL003W, strain gim4, stronger effect = lower value
  normalized growth: 0.955
Locus YEL037C, strain rad23, stronger effect = lower value
  normalized growth: 0.987
Locus YEL061C, strain CIN8 (second series), stronger effect = lower value
  normalized growth: 0.946
Locus YEL061C, strain CIN8, stronger effect = lower value
  normalized growth: 0.966
Locus YER015W, strain faa2, stronger effect = lower value
  normalized growth: 0.955
Locus YER016W, strain bim1, stronger effect = lower value
  normalized growth: 0.938
Locus YER110C, stronger effect = lower value
  normalized growth: 0.929
Locus YER111C, strain swi4, stronger effect = lower value
  normalized growth: 0.898 (active)
Locus YER155C, strain BEM2 (second series), stronger effect = lower value
  normalized growth: 0.462 (active)
Locus YER155C, strain BEM2, stronger effect = lower value
  normalized growth: 0.96
Locus YER167W, strain BCK2, stronger effect = lower value
  normalized growth: 0.938
Locus YFR010W, strain ubp6, stronger effect = lower value
  normalized growth: 1.06
Locus YGL078C, strain dbp3, stronger effect = lower value
  normalized growth: 0.959
Locus YGL086W, strain mad1, stronger effect = lower value
  normalized growth: 0.962
Locus YGL167C, strain pmr1, stronger effect = lower value
  normalized growth: 0.908 (active)
Locus YGL173C, strain kem1, stronger effect = lower value
  normalized growth: 0.909
Locus YGL227W, strain vid30, stronger effect = lower value
  normalized growth: 0.882 (active)
Locus YGL240W, strain doc1, stronger effect = lower value
  normalized growth: 0.839 (active)
Locus YGL248W, strain PDE1, stronger effect = lower value
  normalized growth: 0.983
Locus YGL253W, strain hxk2, stronger effect = lower value
  normalized growth: 0.945
Locus YGR078C, strain PAC10, stronger effect = lower value
  normalized growth: 0.903
Locus YGR135W, strain pre9, stronger effect = lower value
  normalized growth: 0.948
Locus YGR229C, strain SMI1, stronger effect = lower value
  normalized growth: 0.932
Locus YGR252W, strain gcn5, stronger effect = lower value
  normalized growth: 0.969
Locus YHR013C, strain ard1, stronger effect = lower value
  normalized growth: 1.32 [resistant] (active)
Locus YHR027C, strain rpn1, stronger effect = lower value
  normalized growth: 0.947
Locus YHR030C, strain SLT2, stronger effect = lower value
  normalized growth: 0.963 and 0.999
Locus YHR079C, strain IRE1 (second series), stronger effect = lower value
  normalized growth: 0.932
Locus YHR079C, strain IRE1, stronger effect = lower value
  normalized growth: 0.995
Locus YHR094C, strain hxt1, stronger effect = lower value
  normalized growth: 0.935
Locus YHR129C, strain ARP1, stronger effect = lower value
  normalized growth: 0.955
Locus YHR142W, strain chs7, stronger effect = lower value
  normalized growth: 0.723 (active)
Locus YHR200W, strain rpn10, stronger effect = lower value
  normalized growth: 0.969
Locus YIL066C, strain RNR3, stronger effect = lower value
  normalized growth: 0.979
Locus YIL073C, strain SPO22, stronger effect = lower value
  normalized growth: 1.07
Locus YIL125W, strain kgd1, stronger effect = lower value
  normalized growth: 0.934
Locus YIR030C, strain dcg1, stronger effect = lower value
  normalized growth: 0.933
Locus YJL092W, strain hpr5, stronger effect = lower value
  normalized growth: 0.922
Locus YJL095W, strain BCK1 (second series), stronger effect = lower value
  normalized growth: 0.879 (active)
Locus YJL095W, strain BCK1, stronger effect = lower value
  normalized growth: 0.868 and 0.994
Locus YJL115W, strain asf1, stronger effect = lower value
  normalized growth: 0.978
Locus YJL129C, strain trk1, stronger effect = lower value
  normalized growth: 0.942
Locus YJL134W, strain LCB3, stronger effect = lower value
  normalized growth: 0.973
Locus YJL154C, strain vps35, stronger effect = lower value
  normalized growth: 0.989
Locus YJL164C, strain tpk1, stronger effect = lower value
  normalized growth: 0.939
Locus YJL166W, strain qcr8, stronger effect = lower value
  normalized growth: 0.934
Locus YJL168C, strain set2, stronger effect = lower value
  normalized growth: 0.94
Locus YJL187C, strain SWE1 (second series), stronger effect = lower value
  normalized growth: 0.985
Locus YJL187C, strain SWE1, stronger effect = lower value
  normalized growth: 0.945
Locus YJR043C, strain POL32, stronger effect = lower value
  normalized growth: 1.05
Locus YJR066W, strain TOR1, stronger effect = lower value
  normalized growth: 0.95
